Test results from PubChem BioAssay AID1326 (NMMLSC, 2008).
Hit rate of the full screen: of about 190,000 compounds, about 130 (0.068%) were called active. Cut-off read from the data, not from the text of the source: active = inhibition above about 40%; inactive = the rest. The entries come from a sample that favours actives as a whole.

target: ATP-dependent translocase ABCB1 (Homo sapiens) (UniProt P08183); experiment: blockers of ABCB1-mediated dye efflux – cell-based, multiplex, flow cytometry, ABCG2 counter-screen, primary screen (AID 1326); details: CCRF-Adr cells, JC-1 efflux, at 6.6 µM, active compounds read high;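 note: 0% = vehicle and 100% = reference inhibitor; higher value means more JC-1 retained so stronger ABCB1 efflux block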
Sequence (P08183 whole entry, looked up): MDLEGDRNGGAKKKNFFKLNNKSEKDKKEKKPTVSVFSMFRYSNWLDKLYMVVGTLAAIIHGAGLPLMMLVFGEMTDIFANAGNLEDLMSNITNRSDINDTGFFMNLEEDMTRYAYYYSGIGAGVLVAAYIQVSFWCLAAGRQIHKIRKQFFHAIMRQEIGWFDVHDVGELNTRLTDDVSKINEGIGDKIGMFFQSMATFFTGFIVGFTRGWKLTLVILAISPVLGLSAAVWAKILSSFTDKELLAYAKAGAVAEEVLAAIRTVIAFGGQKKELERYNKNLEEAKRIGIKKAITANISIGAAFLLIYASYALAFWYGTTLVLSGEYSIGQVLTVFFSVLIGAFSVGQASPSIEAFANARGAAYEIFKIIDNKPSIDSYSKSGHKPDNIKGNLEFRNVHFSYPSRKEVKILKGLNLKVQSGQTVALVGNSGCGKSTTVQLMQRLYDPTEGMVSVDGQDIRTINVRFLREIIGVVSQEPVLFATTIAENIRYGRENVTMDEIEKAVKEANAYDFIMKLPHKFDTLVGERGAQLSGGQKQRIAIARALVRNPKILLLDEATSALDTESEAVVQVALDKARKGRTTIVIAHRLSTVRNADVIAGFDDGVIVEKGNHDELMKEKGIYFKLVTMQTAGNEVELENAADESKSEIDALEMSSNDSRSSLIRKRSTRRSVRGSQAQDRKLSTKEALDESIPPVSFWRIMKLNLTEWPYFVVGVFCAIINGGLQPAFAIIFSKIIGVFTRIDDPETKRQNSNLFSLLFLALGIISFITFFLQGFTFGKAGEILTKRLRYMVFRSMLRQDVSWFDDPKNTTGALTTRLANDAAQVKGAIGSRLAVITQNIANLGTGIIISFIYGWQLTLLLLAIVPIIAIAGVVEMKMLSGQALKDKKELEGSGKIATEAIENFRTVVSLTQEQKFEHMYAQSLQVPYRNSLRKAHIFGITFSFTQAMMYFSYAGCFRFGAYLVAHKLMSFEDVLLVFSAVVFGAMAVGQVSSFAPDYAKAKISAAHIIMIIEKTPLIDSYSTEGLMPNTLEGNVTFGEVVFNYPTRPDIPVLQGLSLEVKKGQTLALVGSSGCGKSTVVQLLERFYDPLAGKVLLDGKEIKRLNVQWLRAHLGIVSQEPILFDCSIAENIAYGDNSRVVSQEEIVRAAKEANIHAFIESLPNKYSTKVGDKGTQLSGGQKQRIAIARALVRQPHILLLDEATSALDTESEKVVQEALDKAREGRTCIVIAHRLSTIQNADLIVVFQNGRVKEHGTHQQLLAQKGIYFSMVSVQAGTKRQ

Row | SMILES | inhibition
1 | Cc1sc2nc(COC(=O)C(NC(=O)c3ccc(Cl)cc3Cl)C(C)C)[nH]c(=O)c2c1C (stereo not drawn) | -0.58% (inactive)
2 | CC[C@H](C)[C@@H](C(=O)N1CCNCC1)n1cc([C@@H](N)Cc2ccc(O)cc2)nn1 | 0.31% (inactive)
3 | CC(=O)N(CN1C(=O)C2C3C=CC(C3)C2C1=O)c1cccc(Cl)c1 (stereo not drawn) | 0.48% (inactive)
4 | COc1ccc(CNC(=O)COC(=O)/C=C/c2ccc(S(=O)(=O)N3CCOCC3)cc2)cc1 | -0.38% (inactive)
5 | C#CCOCCOCCOCCNc1nc(N2CCN(C(=O)[C@H](CCCCN)n3cc([C@@H](N)C(C)CC)nn3)CC2)nc(N2CCN(C(=O)[C@H](Cc3ccc(O)cc3)n3cc([C@@H](N)C(C)CC)nn3)CC2)n1 (stereo partly drawn) | 0.44% (inactive)
6 | Cc1ccc(C)c(NS(=O)(=O)c2ccc(OCC(=O)NCc3cccnc3)cc2)c1 | -0.02% (inactive)
7 | O=C1CN(C(=O)CN2C(=O)NC3(CCCCC3)C2=O)c2ccccc2N1 | 0.2% (inactive)
8 | Cc1ccccc1Nc1scc(-c2ccc(Br)cc2)[n+]1-c1ccccc1C | -2.63% (inactive)
9 | COc1ccc(Cl)cc1NC(=O)[C@@H]1CCCN1C(=O)c1cccs1 | 1.1% (inactive)
10 | O=C(CN(c1cccc(Cl)c1)S(=O)(=O)c1ccccc1)NN=C1CCCC1 | 0.27% (inactive)
11 | COCCn1c(C)cc(C(=O)CSc2nc3ccccc3c(=O)n2C(C)COC)c1C (stereo not drawn) | 2.97% (inactive)
12 | NNc1nc2c(Cl)cccc2s1 | -1.62% (inactive)
13 | N#Cc1ccccc1NC(=O)c1cccc(COc2ccc(Cl)cc2Cl)c1 | -0.17% (inactive)
14 | COC(=O)c1nn(-c2cccc(Cl)c2)ccc1=O | -0.18% (inactive)
15 | CCCCC(=O)Nc1ccc(C(=O)Nc2cc(C(F)(F)F)ccc2Cl)cc1 | -0.36% (inactive)
16 | CS(=O)(=O)N1CCC(C(=O)N2CCN(c3ccccc3)CC2)CC1 | 0.86% (inactive)
17 | CCOC(=O)c1ccc(NC(=S)Nc2cc(C)cc(C)n2)cc1 | 1.25% (inactive)
18 | CNC(=O)C(=O)N/N=C/c1ccccn1 | -0.01% (inactive)
19 | N=C1C(c2nc3ccccc3s2)=C(O)CN1NC(=O)c1ccc([N+](=O)[O-])cc1 | -0.23% (inactive)
20 | CCn1c(SCC(=O)Nc2nccs2)nnc1-c1ccco1 | 0.22% (inactive)
21 | COc1ccc(C(=O)COC(=O)c2nn(C)c(=O)c3ccccc23)c(OC)c1 | 0.19% (inactive)
22 | CC(C)NC(=O)c1ccc(Cl)cc1Cl | -0.21% (inactive)
23 | Cc1c(C(=O)NCCCc2ccccc2)cccc1[N+](=O)[O-] | 0.92% (inactive)
24 | CN(C)c1ccc(Nc2c3c4c(cccc4n(C)c2=O)C(=O)c2ccccc2-3)cc1 | 13.5% (inactive)

Row | SMILES | inhibition
25 | CC(C)OCCCNC(=O)c1ccc(C2SCC(=O)N2Cc2ccco2)cc1 (stereo not drawn) | 1.04% (inactive)
26 | Cc1c(C(=O)c2cccc([N+](=O)[O-])c2)c2ccccn2c1CCC#N | 2.01% (inactive)
27 | O=C1c2cccc3c([N+](=O)[O-])ccc(c23)C(=O)N1CC1CCCO1 (stereo not drawn) | 0.98% (inactive)
28 | CN(C)C(=O)N1CCNCC1 | -0.13% (inactive)
29 | CCOc1cnc(C(=O)NNC(=O)c2ccccc2Br)o1 | -0.12% (inactive)
30 | COc1ccc(/C=N/Nc2ncnc3sc4c(c23)CCCC4)cc1O | -0.22% (inactive)
31 | CCCCCc1nnc(NC(=O)c2ccc(=O)n(C)n2)s1 | 0.44% (inactive)
32 | CSc1ccc(/C=N/NC(=O)c2cccc(Cl)c2)cc1 | -0.32% (inactive)
33 | COc1cc(OC)c(C(=O)N2CCCC2)cc1OC | 1.33% (inactive)
34 | COc1ccc(Br)cc1/C=N/Nc1ccc(Cl)c(C(=O)O)c1 | -0.4% (inactive)
35 | Cc1nc(CC(=O)NNS(=O)(=O)c2ccc(F)c(Cl)c2)cs1 | 1.15% (inactive)
36 | NS(=O)(=O)c1ccc(CCNC(=O)c2ccc(Cl)cc2[N+](=O)[O-])cc1 | 1.3% (inactive)
37 | CN1CCN(/N=C/c2ccc(C#N)cc2)CC1 | 1.07% (inactive)
38 | COC(=O)CC1=NN(c2nc(C)cc(C)n2)C(=O)C1 | 3.04% (inactive)
39 | COc1ccc2c(-c3ccccc3)cc(SCC(=O)N(C)C3CCS(=O)(=O)C3)nc2c1 (stereo not drawn) | 1.15% (inactive)
40 | CCOC(=O)NC(=O)CSc1nnc(SCCC(=O)O)s1 | 0.52% (inactive)
41 | Cc1ccc(O)c(-c2cc(C(=O)Nc3c(C)n(C)n(-c4ccccc4)c3=O)[nH]n2)c1 | 0.33% (inactive)
42 | O=C(NNC(=S)NC(=O)c1cn(-c2ccccc2)nc1-c1ccccc1)c1ccncc1 | -0.12% (inactive)
43 | CC(C)(C)OC(=O)N1CCC(NC(=O)c2[nH]cnc2C(=O)N[C@@H](Cc2ccccc2)C(=O)OCc2ccccc2)CC1 | 15.7% (inactive)
44 | Cc1nnsc1C(=O)Nc1cccc(Cl)c1C | 0.41% (inactive)
45 | CC1=CC(=C(C#N)c2nc3ccccc3s2)C=C(C)N1c1ccc(F)cc1F | -0.7% (inactive)
46 | CCCNCc1cc(OCC)c(OCC(=O)Nc2ccccc2)cc1Br | 0.07% (inactive)
47 | CCS(=O)(=O)c1ccc(O)c(NC(=O)COc2ccc(Cl)cc2)c1 | 0.2% (inactive)
48 | CC(C)CCN1CCN(C/C=C/c2ccco2)CC1CCO (stereo not drawn) | 0.24% (inactive)
